The list is not random: actives were taken first. Their share in the collection is about 12%.
HCV inhibitor = qHTS Assay for Inhibitors of Hepatitis C Virus (HCV); Huh7.5.1 HCVcc-Cre infection, luciferase reporter, 44 h; Potency, µM (titrated, usually from 41.8 µM), hits mostly inhibitors; actives 3.4% (n = 340,000); AID 651820, 2012
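Infectious HCV cell culture screen: compound-treated cells (1,000/well, pre-plated 4 h) are infected with HCVcc-Cre at roughly 0.5 moi and grown 44 h. Infection is quantified by luciferase signal after 15 min substrate incubation at room temperature.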
SARS PLpro yeast = qHTS of Yeast-based Assay for SARS-CoV PLP; S. cerevisiae expressing SARS-CoV PLpro, growth rescue; actives 0.19% (n = 330,000); AID 485353, 2010; Potency, µM (titrated, usually from 32.9 µM), most hits filed as activators; calls by dose curve; further: nearly all actives have a fitted effect of over 55% in size
Pf growth 48h = Primary qHTS for delayed death inhibitors of the malarial parasite plastid, 48 hour incubation; P. falciparum luciferase growth in erythrocytes, 48 h; Potency, µM (highest dose often 28.7 µM), most hits filed as inhibitors; actives 5.9% (n = 310,000)
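Here the parasites carry a stable luciferase gene and grow inside erythrocytes in Albumax-based RPMI medium with compound for one erythrocytic cycle. Activity is scored as loss of luminescent signal.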
Pf growth 96h = Primary qHTS for delayed death inhibitors of the malarial parasite plastid, 96 hour incubation; P. falciparum luciferase reporter growth, 96 h; Potency, µM (doses to about 28.7 µM), hits mostly inhibitors; actives 6.9% (n = 320,000)
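Erythrocytes infected with luciferase-expressing P. falciparum were dispensed at 2% hematocrit and 0.05% parasitemia (final), then incubated with compounds 96 hours at 37 C in 5% CO2. Luminescence after detection reagent addition reported growth.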
AMA1 RON2 block = qHTS for Inhibitors of AMA1-RON; Towards Development of Antimalarial Drug Lead: Primary Screen; Plasmodium falciparum AMA1 (3D7) - RON2 peptide interaction; AlphaScreen AMA1-biotinylated RON2 peptide binding; Potency, µM (series often up to 58.2 µM), usual class: inhibitors; actives 0.2% (n = 360,000); AID 720542, 2013; further: nearly all actives have a fitted effect of over 45% in size
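AMA1 (3D7) with his tag at 25 nM final met compounds first, then biotinylated RON2 peptide at 25 nM; detection used donor plus acceptor beads, 10 µg/mL apiece, read by AlphaScreen after 30 min at room temperature.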
NS1 inh = qHTS Assay for Inhibitors of Influenza NS1 Protein Function. Potency, µM (titrated, usually from 46.1 µM). actives 0.4% (n = 270,000); calls by dose curve; further: actives are rising curves; nearly all actives have a fitted effect of over 50% in size
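Growth recovery, yeast-based: influenza A NS1 expressed in S. cerevisiae causes slow growth, and suppressors are detected by OD600. The parent strain without NS1 is used as positive control.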
Each line names hits and unclear results; the compound was inactive in the other large screens. Unless noted, the call rests on the fitted dose curve; in most records, active means well fitted curve in the direction sought with a large enough effect; inconclusive means small, poorly fitted or top-dose-only effect, or another doubt; inactive means no such curve, though single readings can be large; an effect the other way counts as inactive or inconclusive.

Cc1cc(C)n(CCN(C)C(=O)C2CCC(=O)N(CCN3CCOCC3)C2)n1 (stereo not drawn)	none
O=C(c1ccco1)N1CCN(c2ncnc3scc(-c4cccs4)c23)CC1	HCV inhibitor inconclusive, Pf growth 48h 12µM, Pf growth 96h inconclusive
CSCCC(NC(=O)c1ccco1)C(=O)NCC1CCCO1 (stereo not drawn)	Pf growth 48h inconclusive (no result: NS1 inh)
COc1cc(/C=C2\COC/C(=C\c3ccc(O)c(OC)c3)C2=O)ccc1O	HCV inhibitor 11.2µM, Pf growth 48h 10.4µM, Pf growth 96h inconclusive
O=C(CCCSc1ccccc1)Nc1nc(-c2ccccn2)cs1	HCV inhibitor inconclusive, Pf growth 96h 7.4µM, AMA1 RON2 block inconclusive (no result: Pf growth 48h)
CC(=O)Nc1ccc(S(=O)(=O)Nc2ccccc2N2CCOCC2)cc1	Pf growth 96h inconclusive (no result: NS1 inh)
COc1ccc(N2C(=O)/C(=C\c3ccco3)N=C2SCC(=O)N(C(C)C)C(C)C)cc1Cl	Pf growth 48h 10µM, Pf growth 96h inconclusive, NS1 inh inconclusive
CCCCCCCCCC(=O)O[C@H]1CC[C@H]2[C@@H]3CCC4=CC(=O)CC[C@]4(C)[C@H]3CC[C@]12C	Pf growth 48h 12µM, Pf growth 96h 8.5µM (no result: HCV inhibitor, SARS PLpro yeast, AMA1 RON2 block, NS1 inh)
Cc1ccc(OCC(=O)Nc2ccccc2[N+](=O)[O-])c(Br)c1	AMA1 RON2 block inconclusive (no result: NS1 inh)
CC(C)=CCC12Oc3cc(O)ccc3C1(O)Oc1cc(O)c([C@H]3C=C(C)CC(c4ccc(O)cc4O)[C@H]3C(=O)c3ccc(O)cc3O)c(O)c1C2=O (stereo partly drawn)	HCV inhibitor 13µM (no result: SARS PLpro yeast, Pf growth 48h, Pf growth 96h, NS1 inh)
O=C(Nc1ccccc1O)c1ccc(NS(=O)(=O)c2cccc3cccnc23)cc1	Pf growth 48h 2.3µM, Pf growth 96h inconclusive
CCCCN1CC(=O)N2[C@H]3c4ccccc4OC[C@@H]3[C@H](c3ccccc3)[C@]2(C)C1=O	HCV inhibitor inconclusive, Pf growth 48h inconclusive, Pf growth 96h 5.9µM (no result: NS1 inh)
N#Cc1nc(Nc2cc(F)cc(F)c2)c2ncn(CC(F)F)c2n1	Pf growth 48h inconclusive, Pf growth 96h 0.294µM (no result: HCV inhibitor, AMA1 RON2 block, NS1 inh)
COCC(C)NC(=O)Cn1c(SCc2ccccc2)nc2ccccc21 (stereo not drawn)	none
CCCCn1c(NC(=O)c2ccc(F)cc2)c(C#N)c2nc3ccccc3nc21	none (no result: HCV inhibitor, SARS PLpro yeast, Pf growth 48h, Pf growth 96h, AMA1 RON2 block)
O=C(Cc1nc2ccccc2[nH]1)c1ccc(Br)cc1	Pf growth 48h inconclusive, Pf growth 96h 1.65µM (no result: NS1 inh)
O=C(O)c1cccc(-c2ccc(/C=N/n3cnc4sc5c(c4c3=O)CCCC5)o2)c1	none (no result: HCV inhibitor, AMA1 RON2 block)
CCN1C(=O)[C@H]2[C@@H](c3ccc(-c4cccc(Cl)c4)c(OC)c3)N[C@@](CC(C)C)(C(=O)OC)[C@H]2C1=O	HCV inhibitor inconclusive, Pf growth 48h 0.33µM, Pf growth 96h 0.23µM (no result: NS1 inh)
CC(NC(=O)Cn1ncc(Cl)c(Cl)c1=O)C12CC3CC(CC(C3)C1)C2 (stereo not drawn)	HCV inhibitor 10µM
Cc1ncsc1CCOC(=O)C1C2CC3CC(C2)CC1C3 (stereo not drawn)	Pf growth 48h inconclusive, Pf growth 96h 13.1µM
CCc1ccc(C2=NN(S(C)(=O)=O)C(c3cccs3)C2)cc1 (stereo not drawn)	Pf growth 96h 0.29µM (no result: Pf growth 48h)
CCC(=O)N1CCN(c2ccc(NC(=O)COc3ccccc3[N+](=O)[O-])cc2)CC1	HCV inhibitor 11µM, Pf growth 48h inconclusive
COc1cccc(N2CCN(C(=O)c3cc4c(=O)n(Cc5ccccc5)ccc4nc3C)CC2)c1	Pf growth 48h inconclusive
CCN(CC)CCCN(C(=O)c1cccc(C)c1)c1nc(-c2ccc(OC)cc2)cs1	Pf growth 48h inconclusive, Pf growth 96h 4.15µM
CC(=O)c1cc2c(cc1NC(=O)Cc1c(C)noc1C)OCO2	HCV inhibitor inconclusive (no result: Pf growth 48h, Pf growth 96h, NS1 inh)
COc1ccc(NC(=O)N2CCC(c3nc(-c4cccs4)no3)CC2)cc1	HCV inhibitor inconclusive, Pf growth 96h 0.52µM
COCCN(C(=O)CCSc1ccc(F)cc1)c1c(N)n(Cc2ccccc2)c(=O)[nH]c1=O	Pf growth 48h inconclusive, Pf growth 96h 13µM (no result: NS1 inh)
O=C(Nc1cccc(C(F)(F)F)c1)N1CCC(c2nc(-c3ccc(F)cc3)no2)CC1	HCV inhibitor 11µM, Pf growth 48h inconclusive
CCCn1c(C)cc(C(=O)CSc2nc3nc(C)cc(C)n3n2)c1C	HCV inhibitor inconclusive, Pf growth 48h inconclusive, Pf growth 96h 9.28µM
O=C1c2ccccc2NC(c2ccc(O)c(O)c2)N1c1ccccc1Cl (stereo not drawn)	none
O=C(Cn1c(=O)oc2cc(S(=O)(=O)N3CCCC3)ccc21)NCc1ccc(F)cc1	Pf growth 96h 6.57µM (no result: Pf growth 48h)
O[C@@H](c1cc(-c2ccccc2)nc2c1ccc1ccccc12)C1CCCCN1 (stereo partly drawn)	none (no result: HCV inhibitor, SARS PLpro yeast, Pf growth 48h, Pf growth 96h, AMA1 RON2 block)
O=C(Nc1nonc1NC(=O)c1cccs1)c1cccs1	HCV inhibitor 4µM (no result: NS1 inh)
O=c1ccn(-c2cccc(C(F)(F)F)c2)nc1-c1ccn(-c2ccccc2)n1	Pf growth 48h 10µM
COc1ccccc1/C=C/C(=O)N1CCN(S(=O)(=O)c2cccs2)CC1	none (no result: Pf growth 48h, Pf growth 96h, NS1 inh)
O=C(NNC(=O)C1CCC1)c1ccc(Br)cc1	none (no result: NS1 inh)
O=C(NCc1ccc(F)cc1)C(=O)NCC1OCCCN1S(=O)(=O)c1cccs1 (stereo not drawn)	none
COc1ccc(C(=O)NCCCc2nc3ccccc3n2Cc2ccccc2C)cc1OC	HCV inhibitor inconclusive, Pf growth 48h inconclusive, Pf growth 96h 9.3µM
O=C1c2cccc3c2[C@@H](CCC3)CN1[C@@H]1CN2CCC1CC2	Pf growth 48h 12µM (no result: HCV inhibitor, SARS PLpro yeast, AMA1 RON2 block, NS1 inh)
C=CCN1C(=O)c2ccc(C(=O)Nc3ccccn3)cc2C1=O	none (no result: NS1 inh)
O=S(=O)(c1ccc(Br)s1)N1CCN(CCc2ccccc2)CC1	none (no result: NS1 inh)
Clc1ccc2c(N/N=C/c3ccccc3Br)ccnc2c1	HCV inhibitor inconclusive, Pf growth 48h 0.66µM, Pf growth 96h 0.52µM
Cc1c(NC(=O)CN2CCCC(C)C2)ccc2nsnc12 (stereo not drawn)	Pf growth 96h inconclusive (no result: NS1 inh)
FC(F)Sc1ccc(N=C2NN=C(c3ccc4c(c3)OCCO4)CS2)cc1	HCV inhibitor 10µM, Pf growth 48h inconclusive, Pf growth 96h inconclusive
Cc1cc(C)c2c(=O)[nH]c(SCC(=O)c3ccc(F)c(C)c3)nc2n1	none
CCC(CO)NS(=O)(=O)c1cc(-c2nn(C)c(=O)c3ccccc23)ccc1C (stereo not drawn)	HCV inhibitor inconclusive
O=C(Cc1cccc2ccccc12)NCCc1ccccc1	none
CC1=C(C(=O)OC2CCCCC2)C(c2ccc(C)o2)C2=C(CC(C)(C)CC2=O)N1 (stereo not drawn)	Pf growth 48h 12µM
